Screening results as filed in PubChem.
MBD2 DNA inh = MBD2-methylated oligo binding inhibition; TR-FRET, MBD2 binding to methylated oligonucleotide; inhibition, % at 4.4 µM; 0.31% of 370,000 active; in the data active = inhibition above about 13%
UHRF1 binding = human UHRF1 methylated DNA binding inhibitors; inhibition, % at 4.4 µM; 0.75% of 370,000 active; UHRF1 binding to methylated oligo, TR-FRET; in the data active = inhibition above about 21%;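 note: UHRF1 SRA domain binding a hemimethylated CpG hairpin DNA probe; 0% = median of test compound wells and 100% = reference inhibitor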
PRMT1 inh = inhibitors of human PRMT1; Q99873; inhibition, % at 2.79 µM; recombinant PRMT1, activity-based probe fluorescence polarization; AID 652257; 1.3% of 370,000 active;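 active = inhibition above about 21% made by adding two undisclosed values, limit read from the data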
Target sequence (Q99873 whole entry, looked up): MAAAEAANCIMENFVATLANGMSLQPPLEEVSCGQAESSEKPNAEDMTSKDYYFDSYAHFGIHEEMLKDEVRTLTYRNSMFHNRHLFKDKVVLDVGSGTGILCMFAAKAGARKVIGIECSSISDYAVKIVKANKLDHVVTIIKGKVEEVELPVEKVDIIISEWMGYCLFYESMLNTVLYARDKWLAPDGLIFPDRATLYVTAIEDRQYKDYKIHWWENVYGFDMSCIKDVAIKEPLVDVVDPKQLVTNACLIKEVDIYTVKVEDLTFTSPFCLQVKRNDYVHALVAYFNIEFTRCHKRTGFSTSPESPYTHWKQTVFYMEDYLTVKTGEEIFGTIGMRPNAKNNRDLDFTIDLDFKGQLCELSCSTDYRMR
LEDGF integ inh = blocks HIV-1 LEDGF/p75-dependent DNA integration; inhibition, % at 3.7 µM; TR-FRET IN-LEDGF/p75 DNA integration, Eu/Cy5; AID 743269; 0.64% of 370,000 active;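 active = inhibition above the screen-wide mean plus 3 SD, cut at about 13% in these data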;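 note: signal is the Cy5 over europium emission ratio at 671 and 618 nm; 0% = plate median of compound wells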
PRMT1 confirm = confirmation of human PRMT1 inhibitors; 42% of 3,300 active; recombinant His-PRMT1, activity-based probe fluorescence polarization; AID 687036; inhibition, % at 2.79 µM; shares compounds with PRMT1 inh;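 active = mean inhibition across replicates above the hit cutoff derived for the earlier primary screen, cut at about 22% in these data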
Numbers without * were called inactive; . = not tested or not shown. In the library only some 2.5% were active in any assay of this set; here they are far more common.

SMILES	MBD2 DNA inh	UHRF1 binding	PRMT1 inh	LEDGF integ inh	PRMT1 confirm
Cc1cc(-c2nnc(SCC(=O)Nc3nc(-c4ccc(Cl)cc4)cs3)o2)no1	4.7	-0.6	41.9*	-2.0	5.3
COC(=O)C1CN(C(=O)COc2ccc(C)cc2)c2ccccc2O1 (stereo not given)	0.0	2.0	-0.4	0.1	.
O=C(CSCc1ccco1)Nc1cc(C(F)(F)F)ccc1N1CCOCC1	-2.1	-1.8	66.3*	8.6	40.2*
O=c1c2c([N+](=O)[O-])cc([N+](=O)[O-])cc2sn1Cc1ccccc1	-3.4	-3.3	95.8*	-4.4	96.5*
CCOC(=O)c1c(-c2ccc(C)o2)csc1NC(=O)CSc1ncn[nH]1	0.3	-4.1	32.6*	-2.2	13.7
COc1ccc(N2C(=O)CC(N3CCC(c4nc5ccccc5[nH]4)CC3)C2=O)cc1 (stereo not given)	-0.1	-1.7	53.5*	-0.5	-4.5
O=C(O)C1CSC(c2ccco2)N1 (stereo not given)	33.8*	64.9*	26.6*	48.3*	32.3*
O=C(Nc1ccc(Cl)cc1)O[C@@H]1CC[C@@]23CCCN2C(=O)CCC[C@H]3C1	3.0	-3.1	-0.1	-1.1	.
c1ccc(Nc2cccc(Nc3ccccc3)n2)cc1	0.6	-3.6	36.9*	-2.0	41.8*
O=C1CC(N2CCC(c3nc4ccccc4[nH]3)CC2)C(=O)N1c1ccccc1F (stereo not given)	-2.1	-0.7	32.2*	-5.7	2.9
CC(C)(C)OC(=O)N[C@@H](Cc1ccccc1)c1nnc(S(=O)(=O)Cc2ccccc2)o1	-2.5	0.1	54.3*	-0.3	20.7
CCN(CC(=O)Nc1c(F)cccc1F)C(=O)c1ccc(NC(=O)CC2SC(N3CCCC3)=NC2=O)cc1 (stereo not given)	3.8	-0.6	-5.8	-1.2	.
O=C(CCCc1nc2ccccc2s1)Nc1nccs1	-6.9	1.1	40.5*	4.5	13.9
CCCOc1ccc(N2C(=O)CC(NCCNc3ccc(S(=O)(=O)CC)cc3)C2=O)cc1 (stereo not given)	2.1	-2.1	6.7	2.4	.
O=C(NNC(=O)c1ccccc1F)c1cccc(S(=O)(=O)N2CCc3ccccc32)c1	-2.5	-2.2	0.9	-0.5	.
Cc1nnc2c3ccccc3ccn12	3.7	2.6	1.0	0.7	.
COc1cccc(-c2nnn(CCC(=O)O)n2)c1	-6.3	-1.9	1.7	4.5	.
CCOc1cc(C(=O)NC(C)Cc2cccs2)cc(OCC)c1OCC (stereo not given)	6.8	0.5	4.8	-3.3	.
COC(=O)c1c(NC(=O)CN2CCC3(O)CCCCC3C2c2ccccc2OC)sc(C)c1C (stereo not given)	-3.0	-0.2	-1.1	0.9	.
Cc1c(NC(=O)c2cccc(NC(=O)Cc3ccccc3F)c2)c(=O)n(-c2ccccc2)n1C	-0.3	-1.6	1.7	-4.5	.
CCn1cc(/C=C(\NC(=O)c2cc(OC)c(OC)c(OC)c2)C(=O)NCCN2CCOCC2)c2ccccc21	-3.7	-1.3	-3.7	2.5	.
Cc1ccc(/C(C#N)=C\c2ccc(N3CCOCC3)o2)cc1	-3.2	0.4	27.4*	3.3	11.4
CC(=O)c1ccc(NC(=O)c2noc3c2CCC3)cc1	0.1	3.2	0.3	0.1	.
CCOC(=O)CC(=O)CSc1nc(-c2cccnc2)ccc1C#N	-9.4	-6.0	55.9*	6.9	5.5
S=C(Nc1ccccc1Cl)NC1CCN(Cc2ccccc2)CC1	-3.6	-3.2	25.4*	0.4	11.4
SMILES	MBD2 DNA inh	UHRF1 binding	PRMT1 inh	LEDGF integ inh	PRMT1 confirm
CCc1cccc(CC)c1NC(=O)COC(=O)C1(C)CC1(Cl)Cl (stereo not given)	2.2	2.7	-9.9	2.0	.
CC1C(=O)N(Cc2cn(CCC3OCCCO3)nn2)CCS(=O)(=O)N1Cc1ccc(-c2ccc(F)nc2)cc1 (stereo not given)	8.1	10.1	54.7*	-1.1	-3.4
CCN(CC)C(=O)CC[C@@H]1CC[C@]2(CCCN(Cc3ccncc3)C2)O1	1.7	-2.7	-2.7	-2.1	.
O=[n+]1c2c(n([O-])c3cc(F)c(N4CCCC4)cc31)CCC2	-23.7	-24.7	35.5*	3.9	46.8*
CCNC(=O)c1cc2c(c(-c3cccc(-c4cccnc4)c3)n1)[C@H](CCO)N(S(C)(=O)=O)C2	1.8	-3.6	-0.1	2.4	.
O=C(NCc1ccc(Cl)cc1)O[C@H]1CC[C@@]23CCCN2C(=O)CCC[C@H]3C1	-3.8	2.2	-6.3	-1.6	.
O=C(Nc1ccc(Br)cc1)c1cccc(OC(=S)N2CCOCC2)c1	3.4	4.1	2.8	-1.6	.
O=C1CC2C(=O)NCCN2C(=NC(=O)c2ccc(Cl)cc2)N1 (stereo not given)	-2.9	0.2	1.5	1.4	.
CC(C)N(CCC(=O)c1ccc2ccccc2c1)Cc1ccccc1	4.1	0.5	54.3*	-1.6	71.4*
